# Hits are enriched below; roughly 11% of the tested compounds scored in any of these assays.
# HPGD block = blocks human HPGD enzyme activity; Potency, µM, inactives show at the highest dose activity change, negative = inhibition, most hits filed as inhibitors; purified HPGD, NADH fluorescence kinetic, PGE2 substrate; 4.3% of 150,000 active; AID 894; active = well fitted inhibition curve with a large enough effect, not every such curve was filed as active; inconclusive = small, poorly fitted or top-dose-only effect, or another doubt; inactive = no such curve, though single readings can be large or run the other way; also: potency is read from the fitted curve at half-maximal effect
#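 20 nM HPGD preincubated 15 min at room temperature with compound in 50 mM Tris-HCl pH 8, 0.01% Tween 20. Started with 1 mM NAD+ and 30 uM prostaglandin E2; NADH fluorescence (360/450 nm) read 5 times over 30-s intervals, last minus first.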
# 12-hLO inh = blocks human 12-lipoxygenase activity | P18054 | 0.12% of 150,000 active | purified 12-hLO, xylenol orange hydroperoxide absorbance | Potency, µM (top dose mostly 57.1 µM), for inactives: at the top dose activity change, negative = inhibition, hits mostly inhibitors | AID 1452; also: potency is read from the fitted curve at half-maximal effect; nearly all actives have a fitted effect of over 55% in size
# Target sequence (P18054 whole entry, looked up): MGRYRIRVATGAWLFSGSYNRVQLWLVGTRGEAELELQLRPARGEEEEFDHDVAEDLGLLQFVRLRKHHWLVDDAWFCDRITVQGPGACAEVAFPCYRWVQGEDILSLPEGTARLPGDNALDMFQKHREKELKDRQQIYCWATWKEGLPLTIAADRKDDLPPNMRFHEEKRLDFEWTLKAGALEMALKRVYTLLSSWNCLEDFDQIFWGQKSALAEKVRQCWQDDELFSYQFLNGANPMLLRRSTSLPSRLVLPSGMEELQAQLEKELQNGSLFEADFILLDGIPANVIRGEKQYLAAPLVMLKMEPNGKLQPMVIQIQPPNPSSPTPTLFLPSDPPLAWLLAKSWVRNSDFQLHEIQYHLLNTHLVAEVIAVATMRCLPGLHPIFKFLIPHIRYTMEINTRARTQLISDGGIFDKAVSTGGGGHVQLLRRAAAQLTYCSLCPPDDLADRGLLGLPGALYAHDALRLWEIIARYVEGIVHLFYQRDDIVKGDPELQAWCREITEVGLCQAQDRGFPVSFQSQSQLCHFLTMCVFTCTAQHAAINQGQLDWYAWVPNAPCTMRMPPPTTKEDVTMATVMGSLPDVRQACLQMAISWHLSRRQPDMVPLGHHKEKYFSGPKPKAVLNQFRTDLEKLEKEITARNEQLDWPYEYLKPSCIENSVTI
#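 Hydroperoxide output read as Fe(III)-xylenol orange absorbance, 573-to-405 nm ratio, after 30 min reaction with 40 uM arachidonic acid. Enzyme: 150 nM purified human 12hLO, 15 min compound preincubation; 25 mM Hepes pH 7.0, room temperature.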
# IMPase inh = IMPase inhibition in cells | CHO-M1 cells, IP1 accumulation, HTRF TR-FRET ratio | AID 901 | 120,000 tested, under 10 active | P97697 | inhibition (IP1 accumulation), % at 46.1 µM; active = well fitted curve in the direction sought with a large enough effect in the signal ratio, not every such curve was filed as active; inconclusive = small, poorly fitted or top-dose-only effect, or a change in a side signal; inactive = no such curve, though single readings can be large or run the other way; the % refers to the signal ratio;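 also: cells stimulated with carbachol in lithium chloride buffer; plate controls were DMSO basal wells for no effect and reference inhibitor wells for full effect; higher means more IMPase inhibition seen as more IP1 and lower FRET ratio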
#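 CHO-M1, 2000 cells/well, cultured 16–30 h; cpd up to 46 uM; carbachol (50 uM solution, stimulation buffer w/ 50 mM LiCl, pH 7.4), 30 min 37C; IP-One TR-FRET, 10 min RT; Ex 320/Em 665, 620; Hill-fit AC50.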
# PNC assembly inh = perinucleolar compartment assembly inhibition. PC3M PTB-GFP, PNC prevalence imaging, 16 h; active compounds read low. activity change (PNC), negative = inhibition, % at 10 µM. 3.1% of 140,000 active. AID 2417;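 active = readout at or below -70, meaning at least 70% loss of cells showing the perinucleolar compartment, a nuclear body marking cancer cells; inconclusive = readout between -30 and a set limit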;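 also: plate controls were DMSO wells for no effect and camptothecin positive control wells for full effect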
#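 Compounds are pinned in duplicate onto adhered PC3M cells stably expressing GFP-tagged PTB and incubated 16 h at 37 C. Cells are then fixed, nuclei stained with Hoechst, and PNC-positive cells counted.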
# ALDH1A1 inh = blocks purified human ALDH1A1 activity; P00352; Purified ALDH1A1, NADH fluorescence, propionaldehyde substrate; Potency, µM (series often up to 75.3 µM), for the others: at the highest dose activity, negative = inhibition, usual class: inhibitors; 7.3% of 220,000 active; active = well fitted inhibition curve with a large enough effect, not every such curve was filed as active; inconclusive = small, poorly fitted or top-dose-only effect, or another doubt; inactive = no such curve, though single readings can be large or run the other way;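 also: potency is read from the fitted curve at half-maximal effect; plate controls were no enzyme wells and a reference inhibitor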
# IMPase Li inh = cell-permeable IMPase inhibitors with lithium potentiation; 0.35% of 210,000 active; CHO-M1 cells, IP1 TR-FRET (IP-One), carbachol + lithium; Potency, µM (highest dose often 59.4 µM), inactives show at the highest dose activity, negative = IMPase inhibition, usual class: inhibitors;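 also: IP1 builds up when IMPase is blocked and the TR-FRET signal falls; potency is read from the fitted curve at half-maximal effect; plate controls were basal vehicle for no effect and high inhibitor control for full effect; nearly all actives have a fitted effect of over 50% in size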
#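 Test compounds were applied to CHO-M1 cells previously cultured for 16–30 h at 2000 per well. A small lithium amount accompanied them; after 30 min at 37C, IP1 was quantified by TR-FRET.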
# Active calls of the source: *; ? = inconclusive; / = not tested or not shown; [ ] = remark or other dose. Unless noted, calls follow the shape of the dose curve; as a rule, active = well fitted curve in the direction sought with a large enough effect; inconclusive = small, poorly fitted or top-dose-only effect, or another doubt; inactive = no such curve, though single readings can be large; an effect the other way counts as inactive or inconclusive. Unless noted, % is scaled to controls: 0 for no effect and ±100 for the full control effect.
SMILES,HPGD block,12-hLO inh,IMPase inh,PNC assembly inh,ALDH1A1 inh,IMPase Li inh
CCN(CC)Cc1c(O)c(Cl)cc2c3c(c(=O)oc12)CCCC3,?,-23.9%,-20.8,59.2,?,12.6µM*
S=c1nc(-c2csc3c2CCCC3)[nH][nH]1,/,/,/,/,11.2µM*,2.0%
COc1cc(Cl)cc(C2NC(=O)NC(C)=C2C(C)=O)c1OCC(=O)O (configuration not stated),-9.3%,-5.0%,-0.8,27.3,2.24µM*,-0.5%[38.3 µM]
Cc1ccc2[nH]c(=O)c(CN(Cc3nnnn3C3CCCC3)C3CCCCC3)cc2c1,-9.5%,-4.0%,1.5,-100.0*,25.1µM*,-14.7%[38.3 µM]
O=C(CSc1ccccn1)Nc1ccc2c(c1)oc1ccccc12,25.1µM*,-0.8%,/,25.7,-1.1%,-3.8%
COc1ccc(NS(=O)(=O)c2ccc(OC)c3ccccc23)cn1,-20.0%,-19.4%,0.8,-12.8,7.08µM*,1.0%[38.3 µM]
O=C(NC(=S)Nc1ccc(N2CCOCC2)c(Cl)c1)c1sc2ccccc2c1Cl,-22.2%,-3.2%,5.0,-2.4,3.55µM*,-6.8%
CN(C)CCCCN1CCc2c(n(C)c3ccccc23)C1=O,-8.4%,9.3%[11.4 µM],/,/,11.8%[13.5 µM],11.3%
O=C(CSc1ccc(-c2ccco2)nn1)NCCc1ccccc1,/,/,/,/,7.08µM*,1.0%
CC(C)CCn1c(=O)c2ccccc2n2c(CN3CCCC3)nnc12,/,/,/,/,?,14.8%
O=C(Nc1cccc(Oc2c(F)c(F)c(F)c(F)c2F)c1)N1C[C@@H]2C[C@@H](C1)c1cccc(=O)n1C2,/,-6.8%,9.1,?,2.9%,/
COc1ccccc1CNC(=O)COC(=O)c1cc(-c2ccco2)nc2ccccc12,?,-6.5%,1.6,20.2,?,18.8%[38.3 µM]
Cc1noc(/C=C/N(C)C)c1S(=O)(=O)N1CCCC(C(=O)NC(C)c2ccccc2)C1 (configuration not stated),31.6µM*,-2.0%,1.7,12.5,7.51µM*,7.5%[38.3 µM]
Cc1cccc(NC(=O)c2ccc(N3CCCCC3)c([N+](=O)[O-])c2)n1,?,-2.9%,-11.6,25.9,12.6µM*,10.7%[38.3 µM]
COCCNC(=O)Cn1cc(C(=S)N2CCCCC2)c2ccccc21,/,/,/,/,-11.7%,4.5%
COC(=O)/C(=C/c1ccco1)NC(=O)c1ccccc1,-8.8%,-1.3%,/,23.6,-3.0%,6.4%
CCOC(=O)c1c(NC(=O)CCCOc2ccccc2C)sc2c1CCC(C)C2 (configuration not stated),/,/,-11.5,/,/,/
O=C1OCCC1Sc1ncnc2sc3c(c12)CCC3 (configuration not stated),-19.4%,4.0%,-14.3,237.5,-7.0%,-3.2%
Cc1sc2nc(SCC(=O)NCc3ccco3)n(-c3ccccc3)c(=O)c2c1C,-29.5%,1.2%,-4.9,-83.7*,-6.4%,-4.4%[38.3 µM]
CCOc1ccc(NC(=O)CNc2ccc(C)cc2Cl)cc1,-12.1%,-5.6%,-0.6,38.7,3.4%,23.2%[38.3 µM]
CC1CCc2c(sc(NC(=O)C3CCCO3)c2C#N)C1 (configuration not stated),/,/,/,/,?,11.8%
NC(=S)c1ccc[n+]([C@@H]2O[C@@H](COP(=O)([O-])OP(=O)(O)OC[C@@H]3O[C@@H](n4cnc5c(N)ncnc54)[C@@H](OP(=O)(O)O)[C@H]3O)[C@@H](O)[C@H]2O)c1,/,-9.5%,-5.1,/,/,/
Cc1nn(Cc2ccc(Cl)cc2)c(C)c1NC(=O)Cn1nc([N+](=O)[O-])c(Cl)c1C,-1.8%,-9.4%,-2.2,1.5,-1.6%,-7.2%[38.3 µM]
CCN1CCCc2cc(CN(CCN3CCOCC3)C(=S)Nc3cc(F)cc(F)c3)ccc21,/,/,/,/,?,6.7%
O=C(O)C1CC=CCC1C(=O)Nc1ccc(Oc2ccc(Cl)cc2)cc1 (configuration not stated),-10.5%,-4.4%,/,?,1.41µM*,3.2%
Cn1c(=O)cc(OCCCC(=O)N2CCCCC2)c2ccccc21,7.08µM*,0.7%,9.8,-12.8,-4.5%,7.6%
COc1ccc(-n2c(SCC(=O)C(C)(C)C)nc3ccsc3c2=O)cc1,/,/,/,/,-11.7%,6.6%
CCOc1cccc(C(=O)Nc2ccc3oc(-c4ccncc4)nc3c2)c1,/,/,-6.5,/,/,/
CCCc1cc(C(=O)N/N=C/c2ccc(C)o2)c2ccccc2n1,-15.4%,-8.1%,4.8,-0.5,-3.3%,-7.6%[38.3 µM]

# From PubChem BioAssay
